# Screening results: PubChem BioAssay, several laboratories
# CF NFkB block: inhibitors of cystic fibrosis induced NF-kB. KKLEB NF-kB-GFP reporter, PAF-induced, GFP fluorescence overnight. 360,000 tested, 0.86% active. inhibition, % at 5 µM;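 active means at least 50% inhibition at 5 µM, scaled per plate between neutral and stimulator controls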;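 further: PAF is a Pseudomonas aeruginosa culture filtrate used as stimulus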
# HIF-2a inh: inhibitors of HIF-2a. AID 624352. inhibition, % at 18.8 µM. 786-0 RCC cells HIF-2a reporter, luciferase luminescence, overnight. 360,000 tested, 0.72% active;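 active means inhibition of the luminescence signal of 40% or more relative to plate controls, in a single-dose primary screen at 18.75 µM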
# KKLEB cytotox: reduces viability of KKLEB cystic fibrosis airway cells; KKLEB CF airway cells viability, ATPlite luminescence, overnight; stronger effect = lower value; cells stimulated with P. aeruginosa culture filtrate; activity change (cytotoxicity), % at 5 µM; 360,000 tested, 0.36% active; AID 602141;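 active means corrected activity change at or below -50% at 5 µM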
# CHOP inh: CHOP inhibition in unfolded protein response | CHO-K1 CHOP-promoter luciferase, tunicamycin-induced, 15-18 h | inhibition, % at 10 µM | 220,000 tested, 3.8% active | AID 2732;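 active means compounds that reduced the stress-induced luciferase reporter signal by more than about 70% of percent inhibition, limit read from the data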
# Peg3 promoter: reduces Peg3 promoter-driven luciferase expression in HeLa; 360,000 tested, 1.7% active; AID 588405; HeLa PEG-Prom luciferase reporter, luminescence, overnight; inhibition, % at 20 µM;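 active means inhibition of at least 50% at 20 µM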
# MITF TRPM1 inh: inhibitors of MITF-driven TRPM1 promoter in melanoma cells. AID 488899. 330,000 tested, 0.83% active. SK-MEL-5 TRPM1 promoter luciferase, 24 h. inhibition, % at 12.5 µM;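 active means mean inhibition across replicates of 60% or more, whatever share of single replicates reaches that level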
# Hits are given with their value; – = inactive; · = no result given. This is a sample that favours compounds with a hit; in the whole collection about 4.3% have one here.
SMILES,CF NFkB block,HIF-2a inh,KKLEB cytotox,CHOP inh,Peg3 promoter,MITF TRPM1 inh
Clc1cccc2c1Sc1ccccc1CC2N1CCNCC1 (configuration not stated),–,–,–,–,108,–
C=CCOC(=O)C1=C(C)NC(=O)NC1c1cc2c(cc1Br)OCO2 (configuration not stated),–,–,–,·,–,–
O=C(N/N=C/c1cc(Cl)ccc1O)c1ccncc1,–,–,–,72,–,62
N#CC1=C(N)OC2=C(CC/C2=C\c2ccc(F)cc2)C1c1ccc(F)cc1 (configuration not stated),·,·,·,79,·,·
CCCn1c(SCC(=O)N2N=C3/C(=C/c4ccc(OC)cc4)CCCC3C2c2ccc(OC)cc2)n[nH]c1=O (configuration not stated),–,–,–,71,–,–
CC1CCc2cc(F)ccc2N1C(=O)c1cnc2sccn2c1=O (configuration not stated),–,–,–,79,–,–
COc1ccc(Cc2nnc(N/N=C/c3ccc(Br)cc3)[nH]c2=O)cc1OC,–,–,–,–,–,–
CC(C)CN=Cc1c(O)c([N+](=O)[O-])cc2oc3c(c12)CCCC3,–,–,–,84,–,–
C=Cc1ncc(OC)c2c1[nH]c1ccccc12,–,–,-54,·,81,82
Cc1ccc(OCCSCc2nnc(NC(=O)Nc3cccc(Cl)c3)s2)cc1,–,–,–,83,–,–
COc1ccc(CCn2c(C)c(C(C)=O)c(C(C)=O)c2C)cc1OC,–,–,–,–,–,–
COc1ccc(-c2n[nH]c(C)c2-c2ccc(Cl)cc2)c(O)c1OC,–,–,–,90,72,–
CC(C)C[C@H](N)c1nnc(SCC(=O)Nc2ccc(Br)cc2)o1,–,–,–,·,–,–
COc1ccc(OC)c(NC(=O)CS(=O)(=O)Cc2ccccc2)c1,–,–,–,·,–,–
CCC(=O)Nc1cccc(-c2cc3ccccc3oc2=O)c1,–,–,–,–,–,–
CN(C)c1nc(N)nc(CSc2nc3c(c(=O)n(C)c(=O)n3C)n2Cc2ccccc2F)n1,–,–,–,72,–,–
COc1cc(Cl)c(C)cc1NC(=O)c1ccccc1NC(=O)CN1CCN(c2ccccn2)CC1,–,–,–,·,91,·
O=C(/C=C/c1ccco1)Nc1ccccn1,–,–,–,–,–,–
OC(c1cc(C(F)(F)F)nc2c(Cl)cc(Cl)cc12)C1CCCCN1 (configuration not stated),–,–,–,–,109,–
CCN1/C(=C/c2ccc3cc(C)ccc3[n+]2CC)Sc2ccccc21,–,75,–,108,104,101
OC[C@@H]1[C@@H](c2ccc(F)cc2)C(c2cccc(Cl)c2)=NN1c1ccccc1,–,–,–,·,–,–
COc1cc(F)cc(-c2ccc3c(c2)c(-c2cccs2)c(-c2cc(OC)cc(OC)c2)n3C)c1,–,–,–,·,–,–
COc1ccc(CC(N)c2csc(NC(=O)Nc3ccc(F)cc3)n2)cc1 (configuration not stated),–,–,–,·,55,·
COc1cc(CNc2ncnc3c2ncn3[C@H]2CN(Cc3ccncc3)C[C@@H](CO)O2)cc(OC)c1OC,–,–,–,·,–,·
CC(C)(C)c1ccc(S(=O)(=O)Nc2ccc(C(O)(C(F)(F)F)C(F)(F)F)cc2)cc1,–,–,–,·,–,·
SMILES,CF NFkB block,HIF-2a inh,KKLEB cytotox,CHOP inh,Peg3 promoter,MITF TRPM1 inh
O=C(Nc1ccc(-c2csc(Nc3ccccc3)n2)cc1)c1cccc(C(F)(F)F)c1,–,–,–,90.7,–,–
C[C@]12c3[nH]c4cc(-c5ccco5)ccc4c3CCN1C(=O)[C@@H](CC(=O)NCc1ccco1)C[C@@H]2C(=O)N1CCOCC1,–,–,–,·,–,–
O=[N+]([O-])c1cccc2c(Br)[nH]nc12,·,·,·,–,·,·
NC(=O)c1ccsc1NC(=O)CS(=O)(=O)c1ccc(F)cc1,–,–,–,·,–,–
CC(C)Nc1nc(Cl)nc(N(C#N)CN2C(=O)c3ccccc3C2=O)n1,–,–,–,–,95,–
CCCCCCCCCCC[N+](C)(C)CC/C=C1/c2ccccc2Sc2ccc(Cl)cc21,–,–,–,·,108,–
COCCn1c(=NC(=O)CN2C(=O)CCC2=O)sc2cc(S(N)(=O)=O)ccc21,–,–,–,–,–,–
Cc1cc(OCC(=O)Nc2ccncc2)ccc1Cl,–,–,–,·,–,–
Cn1c(=NC(=O)c2cccc([N+](=O)[O-])c2)sc2ccccc21,–,–,–,73.3,–,–
OC(Cc1cccc(Br)c1)c1ncc(-c2cccc(C(F)(F)F)c2)[nH]1 (configuration not stated),–,–,–,·,50,·
COc1ccc(NC(=O)Cn2c(=O)n(-c3ccc(CC(=O)NCc4ccco4)cc3)c(=O)c3ccccc32)cc1,–,–,–,–,–,71
CCn1c(Cn2nnc(-c3ccccc3)n2)nnc1SCC(=O)Nc1cccc(C(C)=O)c1,–,–,–,–,–,–
CC1CCCCN1C(=O)/C(=C\c1ccccc1)c1ccccc1 (configuration not stated),–,–,–,88,–,–
N#Cc1c(NCCCO)nc(-c2ccccc2)c2c1CCCC2,–,–,–,78,–,–
O=C(NCc1ccco1)c1cccs1,–,–,–,76.3,–,–
COCCCN1CCN(C2Cc3ccccc3Sc3ccc(Cl)cc32)CC1 (configuration not stated),–,–,–,–,–,–
CC(C)(C)c1ccc(NC(=O)COc2ccc(-n3ccnc3)cc2)cc1,–,–,–,74,–,–
CC(=O)Nc1ccc2c(c1)Cc1cc(N3C(=O)C=CC3=O)ccc1-2,–,42,–,·,98,78
CCOc1ccc(N=C(C)C2=C(O)c3ccccc3C2=O)cc1,–,–,–,–,–,–
Cc1cccc(C)c1NC(=O)C1(C)CN(S(C)(=O)=O)CC(=O)N1CCc1c[nH]c2ccccc12 (configuration not stated),·,–,·,·,·,·
CCOC(=O)c1cccc2c1-c1ccccc1/C2=N/O,86,–,–,82,–,–
O=C(c1ccco1)N(Cc1cccc([N+](=O)[O-])c1)c1ccc(Br)cc1,–,–,–,–,–,–
CC(C)Cc1nc2ccccc2[nH]1,–,–,–,–,–,–
CC(=O)Nc1nc(C)c(-c2csc(Nc3cccc([N+](=O)[O-])c3)n2)s1,85.5,–,–,94.8,–,–
CCCCc1c(C)nc(Nc2ccc(OC)cc2)[nH]c1=O,–,–,–,–,–,–
CCOc1ccccc1N1C(=O)c2ccc(S(=O)(=O)c3ccc(C(=O)O)cc3)cc2C1=O,–,–,–,·,–,–
Cc1ccc(OCc2cc(C(=O)NC3CCc4ccccc43)no2)cn1 (configuration not stated),–,–,–,·,–,–
COc1cccc(NC(=S)NCc2cccs2)c1,–,–,–,–,–,–
